# Data as given in PubChem BioAssay (Tox21).
# Records with an inconclusive call do not appear. Entries that show only a call come without a potency. The source made the active and inactive calls. Unless noted, the call rests on the fitted dose curve.
# Legend:
# [1] = target: Gonadotropin-releasing hormone receptor (Homo sapiens) (UniProt P30968); assay: Human gonadotropin-releasing hormone receptor (GnRHR) small molecule agonists, calcium flux assay in GnRHR-HEK293 cells (AID 1920063); further: nearly all actives have a fitted effect of over 35% in size
# Sequence of Gonadotropin-releasing hormone receptor (Homo sapiens) (P30968 whole entry, looked up): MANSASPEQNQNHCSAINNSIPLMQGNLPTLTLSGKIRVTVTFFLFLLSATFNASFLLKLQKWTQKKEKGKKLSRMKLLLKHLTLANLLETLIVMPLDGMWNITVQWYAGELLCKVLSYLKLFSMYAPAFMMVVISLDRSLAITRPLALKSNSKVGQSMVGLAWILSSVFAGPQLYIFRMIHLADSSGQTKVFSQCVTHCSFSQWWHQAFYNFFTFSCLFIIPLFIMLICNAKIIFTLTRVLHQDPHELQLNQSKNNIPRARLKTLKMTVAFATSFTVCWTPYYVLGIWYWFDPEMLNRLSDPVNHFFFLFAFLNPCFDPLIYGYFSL
# Outline: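 Tox21-format agonist screen using human GnRHR-expressing HEK293 cells and a fluorescent calcium dye; kinetic 3-min fluorescence reading after compound addition, 15-point concentration series run in triplicate.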
# [2] = target: KiSS-1 receptor (Homo sapiens) (UniProt Q969F8); assay: Human kisspeptin (KISS1R) small molecule agonists, calcium flux assay in KISS1R-HEK293 cells (AID 1920064; active means well fitted curve in the direction sought with a large enough effect in the repeat runs; an effect the other way counts as inactive or inconclusive)
# Sequence of KiSS-1 receptor (Homo sapiens) (Q969F8 whole entry, looked up): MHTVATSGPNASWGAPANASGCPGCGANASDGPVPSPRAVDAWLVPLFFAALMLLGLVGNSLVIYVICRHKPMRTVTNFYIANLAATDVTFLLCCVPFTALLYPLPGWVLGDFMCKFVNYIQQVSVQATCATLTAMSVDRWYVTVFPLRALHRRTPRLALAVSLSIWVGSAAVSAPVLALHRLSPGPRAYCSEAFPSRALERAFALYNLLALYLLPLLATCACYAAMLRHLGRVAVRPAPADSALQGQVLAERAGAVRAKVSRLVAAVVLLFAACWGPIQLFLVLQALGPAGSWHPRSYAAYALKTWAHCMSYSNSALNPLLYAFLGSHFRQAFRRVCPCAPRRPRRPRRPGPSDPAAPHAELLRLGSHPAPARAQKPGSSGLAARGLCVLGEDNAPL
# Outline: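 Intracellular calcium mobilization in KISS1R-HEK293 cells was recorded by fluorescence (Ex/Em 480/540) for 3 min following compound addition to cells pre-loaded 1 h with calcium dye.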
# [3] = G protein-coupled receptor (GPCR) small molecule agonists, calcium flux assay: HEK293 wild type cell line counter screen (AID 1920065)
# Outline: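 In this agonist-mode screen, ATP is the positive control and DMSO the vehicle. Cells grow 18 h before a 1 h dye incubation at 37 C; signal is taken at Ex/Em 480/540 over 3 min.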
# [4] = p53 small molecule agonists, cell-based qHTS assay with human liver microsomes (AID 1963577);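 further: p53 response element beta-lactamase reporter cells with liver microsomes plus NADPH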
# Outline: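 HLM-supplemented p53RE-bla reporter assay: 16 h compound exposure at 37 C, microsomes and NADPH each 0.5 mg/mL final, read by fluorescence intensity.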
# [5] = p53 small molecule agonists, cell-based qHTS assay with rat liver microsomes (AID 1963578)
# Outline: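 Quantitative HTS of the Tox21 10K library: p53RE-bla cells, rat liver microsomes plus NADPH at 0.5 mg/mL final each, 16 h at 37 C, beta-lactamase fluorescence detection.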
# [6] = p53 small molecule agonists, cell-based qHTS assay with human liver microsomes: qHTS cell viability counter screen (AID 1963579); further: nearly all actives have a fitted effect of over 45% in size; further: potency means the concentration at half of the fitted maximal effect
# Outline: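 Viability of p53RE-bla cells is measured as CellTiter-Glo luminescence following a 16 h, 37 C incubation with compound, liver microsomes from human donors and NADPH.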
# [7] = p53 small molecule agonists, cell-based qHTS assay with rat liver microsomes: qHTS cell viability counter screen (AID 1963580); further: nearly all actives have a fitted effect of over 45% in size; further: potency means the concentration at half of the fitted maximal effect
# Outline: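 p53RE-bla HCT-116 cells (4,000/well) rested 5 h at 37 C, then given Tox21 compounds in DMSO with rat liver microsomes (0.5 mg/mL final) plus NADPH (0.5 mg/mL final) for 16 h at 37 C. Viability read by CellTiter-Glo luminescence after 30 min at room temperature.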
# [8] = p53 small molecule agonists, cell-based qHTS assay: qHTS cell viability counter screen (AID 1963581); further: nearly all actives have a fitted effect of over 45% in size; further: potency means the concentration at half of the fitted maximal effect
# Outline: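 Compounds are pinned onto HCT-116 p53RE-bla cells and left 16 h at 37 C. Following the reporter FRET read, ATP is quantified by CellTiter-Glo luminescence after 30 min at room temperature.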
# [9] = p53 small molecule agonists, cell-based qHTS assay (AID 1963582; active means well fitted activation curve with a large enough effect in the signal ratio in the repeat runs, not every such curve was filed as active; the % refers to the signal ratio)
# Outline: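 Agonist activity was scored from beta-lactamase FRET fluorescence in p53RE-bla cells treated 16 h at 37 C with compounds in DMSO, substrate incubation being 2 h at room temperature.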
# [10] = target: 5-hydroxytryptamine receptor 2A (Homo sapiens) (UniProt P28223); assay: 5-hydroxytryptamine receptor 2A (HTR2A) small molecule antagonists, cell-based qHTS assay (AID 1963586); further: nearly all actives have a fitted effect of over 45% in size; further: potency means the concentration at half of the fitted maximal effect
# Sequence of 5-hydroxytryptamine receptor 2A (Homo sapiens) (P28223 whole entry, looked up): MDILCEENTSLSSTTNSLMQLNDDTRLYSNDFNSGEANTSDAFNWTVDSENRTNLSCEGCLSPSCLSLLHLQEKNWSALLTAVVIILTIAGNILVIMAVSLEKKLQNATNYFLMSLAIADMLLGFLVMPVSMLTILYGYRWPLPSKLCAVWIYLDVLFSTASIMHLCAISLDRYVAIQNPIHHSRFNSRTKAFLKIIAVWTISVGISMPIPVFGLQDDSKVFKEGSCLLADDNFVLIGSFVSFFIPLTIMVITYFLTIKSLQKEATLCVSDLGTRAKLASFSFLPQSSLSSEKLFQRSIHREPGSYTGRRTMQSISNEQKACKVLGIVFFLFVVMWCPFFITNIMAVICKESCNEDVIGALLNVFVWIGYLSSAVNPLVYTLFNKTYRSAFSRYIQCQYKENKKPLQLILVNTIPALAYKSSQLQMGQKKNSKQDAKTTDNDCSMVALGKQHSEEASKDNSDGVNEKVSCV
# Outline: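 Antagonist-mode intracellular calcium assay: DOI (4 nM) added after 5 min compound pre-incubation at room temperature to dye-loaded HTR2A-CHO cells. Fluorescence followed for 3 min, sampled every second.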
# [11] = target: 5-hydroxytryptamine receptor 2A (Homo sapiens) (UniProt P28223); assay: 5-hydroxytryptamine receptor 2A (HTR2A) small molecule agonists, cell-based qHTS assay (AID 1963587); further: nearly all actives have a fitted effect of over 30% in size
# Outline: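 HTR2A-CHO cells, plated 18 h at 37 C/5% CO2, dye-loaded 1 h at 37 C; compounds in DMSO added by pin tool (agonist mode). Intracellular calcium flux read as kinetic fluorescence on FDSS over 2 min at 1 s intervals.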
# [12] = target: Muscarinic acetylcholine receptor M1 (Homo sapiens) (UniProt P11229); assay: Cholinergic receptor muscarinic 1 (CHRM1) small molecule antagonists, cell-based qHTS assay (AID 1963588); further: nearly all actives have a fitted effect of over 40% in size; further: potency means the concentration at half of the fitted maximal effect
# Sequence of Muscarinic acetylcholine receptor M1 (Homo sapiens) (P11229 whole entry, looked up): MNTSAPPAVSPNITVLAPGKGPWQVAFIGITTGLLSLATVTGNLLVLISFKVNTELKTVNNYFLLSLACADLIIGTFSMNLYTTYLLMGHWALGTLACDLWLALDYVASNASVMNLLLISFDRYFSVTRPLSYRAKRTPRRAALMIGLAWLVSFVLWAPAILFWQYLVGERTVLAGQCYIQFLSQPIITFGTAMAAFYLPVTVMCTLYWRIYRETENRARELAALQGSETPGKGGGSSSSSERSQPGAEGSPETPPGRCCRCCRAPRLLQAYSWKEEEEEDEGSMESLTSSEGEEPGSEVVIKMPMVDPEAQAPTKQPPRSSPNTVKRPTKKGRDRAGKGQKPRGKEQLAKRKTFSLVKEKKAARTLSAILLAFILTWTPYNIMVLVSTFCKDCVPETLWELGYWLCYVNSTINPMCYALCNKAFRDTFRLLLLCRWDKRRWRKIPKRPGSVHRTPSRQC
# Outline: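 CHRM1-CHO calcium-flux assay, antagonist mode. Cells were seeded 18 h, dye-loaded 1 h at 37 C and given compound for 5 min at RT, then acetylcholine was added at 50nM. FDSS fluorescence was read 3 min; 15 concentrations, three runs.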
# [13] = target: Muscarinic acetylcholine receptor M1 (Homo sapiens) (UniProt P11229); assay: Cholinergic receptor muscarinic 1 (CHRM1) small molecule agonists, cell-based qHTS assay (AID 1963589); further: nearly all actives have a fitted effect of over 35% in size
# Outline: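 Stable CHRM1-CHO cells (human receptor) were incubated 18 h, dye-loaded for 1 h at 37 C and exposed to test compounds for agonist activity, with calcium-dependent fluorescence followed kinetically.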
# [14] = cAMP Responsive Elements (CRE) small molecule antagonists, cell-based qHTS assay (AID 1963591; active means well fitted inhibition curve with a large enough effect in the signal ratio in the repeat runs, not every such curve was filed as active; the % refers to the signal ratio)
# Outline: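 qHTS in CRE-bla HEK 293T cells: compound in DMSO, then 0.25 uM NKH477 (final), 3 h at 37 °C/5% CO2; beta-lactamase FRET read-out after 2 h substrate incubation.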
# [15] = target: D(2) dopamine receptor (Homo sapiens) (UniProt P14416); assay: Dopamine D2 receptor (DRD2) small molecule agonists, cell-based qHTS assay (AID 1963594); further: nearly all actives have a fitted effect of over 35% in size
# Sequence of D(2) dopamine receptor (Homo sapiens) (P14416 whole entry, looked up): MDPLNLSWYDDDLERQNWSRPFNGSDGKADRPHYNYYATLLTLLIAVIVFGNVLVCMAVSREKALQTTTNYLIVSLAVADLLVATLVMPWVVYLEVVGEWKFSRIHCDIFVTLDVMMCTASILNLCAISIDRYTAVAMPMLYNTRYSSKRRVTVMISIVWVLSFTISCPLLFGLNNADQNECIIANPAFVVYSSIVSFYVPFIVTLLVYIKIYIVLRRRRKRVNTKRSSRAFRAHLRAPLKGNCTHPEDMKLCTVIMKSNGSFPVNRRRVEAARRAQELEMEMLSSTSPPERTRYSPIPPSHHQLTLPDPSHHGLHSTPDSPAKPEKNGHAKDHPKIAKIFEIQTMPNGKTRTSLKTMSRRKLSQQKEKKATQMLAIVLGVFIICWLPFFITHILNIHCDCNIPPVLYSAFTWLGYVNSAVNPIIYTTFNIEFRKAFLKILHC
# Outline: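 HEK293 cells stably expressing DRD2 were cultured 24 h at 37 C, then given Ro20-1724 (0.1 mM final) and compounds for 10 min at room temperature. NKH477 (200nM) was then added for 30 min. cAMP was read by HTRF.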
# [16] = target: D(2) dopamine receptor (Homo sapiens) (UniProt P14416); assay: Dopamine D2 receptor (DRD2) small molecule antagonists, cell-based qHTS assay (AID 1963595; active means well fitted inhibition curve with a large enough effect in the signal ratio in the repeat runs, with a control signal flat; the % refers to the signal ratio; further: potency means the concentration at half of the fitted maximal effect)
# Outline: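 Antagonist mode in DRD2-HEK293 cells: after compound addition with 0.1 mM Ro20-1724, cells received quinpirole (12 nM) and NKH477 (200 nM) for 30 min at room temperature; HTRF cAMP read after 1 h detection.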
# [17] = cAMP Responsive Elements (CRE) small molecule agonists, cell-based qHTS assay (AID 1963590)
# Outline: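 FRET-based beta-lactamase readout (LiveBLAzer B/G, 2 h RT) quantified CRE activation in HEK 293T CRE-bla cells after 3 h treatment with DMSO-dissolved compounds.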
# [18] = target: Beta-2 adrenergic receptor (Homo sapiens) (UniProt P07550); assay: Adrenergic beta2 receptor (ADRB2) small molecule antagonists, cell-based qHTS assay (AID 1963592); further: series mostly up to about 92 µM; nearly all actives have a fitted effect of over 50% in size
# Sequence of Beta-2 adrenergic receptor (Homo sapiens) (P07550 whole entry, looked up): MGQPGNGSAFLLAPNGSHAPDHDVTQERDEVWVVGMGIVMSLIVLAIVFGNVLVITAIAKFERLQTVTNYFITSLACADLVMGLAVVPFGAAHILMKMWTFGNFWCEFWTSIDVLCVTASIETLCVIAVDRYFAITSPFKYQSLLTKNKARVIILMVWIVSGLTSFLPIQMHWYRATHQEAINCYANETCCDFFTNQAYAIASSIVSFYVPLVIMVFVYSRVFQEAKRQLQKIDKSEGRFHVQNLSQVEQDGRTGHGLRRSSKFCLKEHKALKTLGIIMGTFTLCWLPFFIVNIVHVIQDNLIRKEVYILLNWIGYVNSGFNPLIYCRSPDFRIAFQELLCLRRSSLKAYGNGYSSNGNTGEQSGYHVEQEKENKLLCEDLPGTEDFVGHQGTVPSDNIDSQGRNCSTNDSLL
# Outline: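 Cells (CHO, stable ADRB2 overexpression) incubated 18-20hr at 37C; compounds added from DMSO; agonist mix (1nM isoproterenol, 100uM IBMX, 25uM Ro-20-1724) added; 0.5hr RT; d2-cAMP and anti-cAMP-cryptate added; 1hr RT; 665/615 nm read.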
# [19] = target: Beta-2 adrenergic receptor (Homo sapiens) (UniProt P07550); assay: Adrenergic beta2 receptor (ADRB2) small molecule agonists, cell-based qHTS assay (AID 1963593);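 further: CHO cells stably overexpressing human ADRB2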
# Outline: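 CHO cells stably over-expressing ADRB2 were plated overnight at 37C, then dosed with compounds plus a stimulation mix containing 100uM IBMX and 25uM Ro-20-1724 for 0.5hr at room temperature. cAMP was measured by HTRF competition, 1hr.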
# [20] = Nuclear factor erythroid 2-related factor 2/antioxidant responsive element (Nrf2/ARE) small molecule agonists: qHTS cell viability counter screen in human keratinocytes (AID 1919968; active means well fitted curve in the direction sought with a large enough effect in the repeat runs; an effect the other way counts as inactive or inconclusive; further: potency means the concentration at half of the fitted maximal effect; nearly all actives have a fitted effect of over 55% in size)
# Outline: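 Viability counter-screen: KeratinoSens reporter cells, DMSO-delivered compounds, 23 h at 37 C, CellTiter-Fluor fluorescence.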
smiles,measurement,setting,value
C=C[C@](C)(O)CC[C@@H]1[C@@]2(C)CCCC(C)(C)[C@@H]2CC[C@@]1(C)O,Potency,[1],inactive
same,Potency,[2],inactive
same,Potency,[3],inactive
same,Potency,[4],inactive
same,Potency,[5],inactive
same,Potency,[6],32.4 µM (active)
same,Potency,[7],45.8 µM (active)
same,Potency,[8],9.13 µM (active)
same,Potency,[9],inactive
same,Potency,[10],inactive
same,Potency,[11],inactive
same,Potency,[12],inactive
same,Potency,[13],inactive
same,Potency,[14],inactive
same,Potency,[15],inactive
same,Potency,[16],43.3 µM (active)
COc1cc([N+](=O)[O-])ccc1N,Potency,[1],inactive
same,Potency,[2],inactive
same,Potency,[3],inactive
same,Potency,[4],inactive
same,Potency,[5],inactive
same,Potency,[6],inactive
same,Potency,[7],inactive
same,Potency,[8],inactive
same,Potency,[9],inactive
same,Potency,[10],inactive
same,Potency,[11],inactive
same,Potency,[12],inactive
same,Potency,[13],inactive
same,Potency,[17],inactive
same,Potency,[14],inactive
same,Potency,[18],inactive
same,Potency,[19],inactive
same,Potency,[15],inactive
same,Potency,[16],inactive
O=C1CCCCCN1SSN1CCCCCC1=O,Potency,[1],inactive
same,Potency,[2],inactive
same,Potency,[3],inactive
same,Potency,[4],inactive
same,Potency,[5],inactive
same,Potency,[6],inactive
same,Potency,[7],inactive
same,Potency,[8],inactive
same,Potency,[10],inactive
same,Potency,[11],inactive
same,Potency,[12],inactive
same,Potency,[13],inactive
same,Potency,[14],inactive
same,Potency,[18],inactive
same,Potency,[15],inactive
same,Potency,[16],inactive
CCCCCCCCCCCCN1CCCC1=O,Potency,[1],inactive
same,Potency,[2],inactive
same,Potency,[3],inactive
same,Potency,[4],inactive
same,Potency,[5],inactive
same,Potency,[6],inactive
same,Potency,[7],inactive
same,Potency,[8],inactive
same,Potency,[9],inactive
same,Potency,[10],inactive
same,Potency,[11],inactive
same,Potency,[12],inactive
same,Potency,[13],inactive
same,Potency,[17],inactive
same,Potency,[14],inactive
same,Potency,[19],inactive
same,Potency,[15],inactive
same,Potency,[16],inactive
OCCN1CCN(CC/C=C2/c3ccccc3Sc3ccc(C(F)(F)F)cc32)CC1,Potency,[1],inactive
same,Potency,[2],inactive
same,Potency,[3],inactive
same,Potency,[4],inactive
same,Potency,[5],inactive
same,Potency,[6],inactive
same,Potency,[7],inactive
same,Potency,[8],inactive
same,Potency,[9],inactive
same,Potency,[10],0.13 µM (active)
same,Potency,[12],3.65 µM (active)
same,Potency,[13],inactive
same,Potency,[18],inactive
same,Potency,[16],0.168 µM (active)
O=c1cc(-c2ccccc2)oc2cc(O)cc(O)c12,Potency,[1],inactive
same,Potency,[2],inactive
same,Potency,[3],inactive
same,Potency,[4],inactive
same,Potency,[5],inactive
same,Potency,[6],inactive
same,Potency,[7],inactive
same,Potency,[8],inactive
same,Potency,[10],inactive
same,Potency,[11],inactive
same,Potency,[12],inactive
same,Potency,[13],inactive
same,Potency,[18],inactive
same,Potency,[15],inactive
same,Potency,[16],inactive
CCCCCCCC/C=C\CCCCCCCC(=O)N(CCO)CCO,Potency,[1],inactive
same,Potency,[2],inactive
same,Potency,[3],inactive
same,Potency,[4],inactive
same,Potency,[5],inactive
same,Potency,[6],inactive
same,Potency,[7],inactive
same,Potency,[8],inactive
same,Potency,[10],inactive
same,Potency,[11],inactive
same,Potency,[12],inactive
same,Potency,[13],inactive
same,Potency,[17],inactive
same,Potency,[14],inactive
same,Potency,[18],inactive
same,Potency,[19],inactive
same,Potency,[15],inactive
same,Potency,[16],inactive
C=CC(=C)CCC=C(C)C,Potency,[1],inactive
same,Potency,[2],inactive
same,Potency,[3],inactive
same,Potency,[4],inactive
same,Potency,[5],inactive
same,Potency,[6],inactive
same,Potency,[7],inactive
same,Potency,[8],inactive
same,Potency,[9],inactive
same,Potency,[10],inactive
same,Potency,[11],inactive
same,Potency,[12],inactive
same,Potency,[13],inactive
same,Potency,[17],inactive
same,Potency,[14],inactive
same,Potency,[18],inactive
same,Potency,[19],inactive
same,Potency,[15],inactive
same,Potency,[16],inactive
CC1(C)O[C@@H]2C[C@H]3[C@@H]4CCC5=CC(=O)C=C[C@]5(C)[C@H]4[C@@H](O)C[C@]3(C)[C@]2(C(=O)CO)O1,Potency,[1],inactive
same,Potency,[2],inactive
same,Potency,[3],inactive
same,Potency,[4],inactive
same,Potency,[5],inactive
same,Potency,[6],inactive
same,Potency,[7],inactive
same,Potency,[8],inactive
same,Potency,[9],inactive
same,Potency,[11],inactive
same,Potency,[12],inactive
same,Potency,[18],inactive
same,Potency,[19],inactive
same,Potency,[15],inactive
CN1CCN(c2cc3c(nn2)Oc2ccccc2N3C)CC1,activity change,[1],"-0.362% [at 11.8 µM, hits give high values] (inactive)"
same,activation,[2],-0.078% [at 15.8 µM] (inactive)
same,activation,[3],-0.0481% [at 11.8 µM] (inactive)
same,activation,[4],-1.74% [at 13.5 µM] (inactive)
same,activation,[5],0.736% [at 13.6 µM] (inactive)
same,"activity change, negative = cytotoxicity",[6],-6.1% [at 13.5 µM] (inactive)
same,"activity change, negative = cytotoxicity",[7],0.69% [at 13.5 µM] (inactive)
same,"activity change, negative = cytotoxicity",[8],-9.68% [at 13.5 µM] (inactive)
same,activation,[9],6.54% [at 13.5 µM] (inactive)
same,activation,[11],-12.8% [at 15.9 µM] (inactive)
same,"activity, negative = inhibition",[12],-12.9% [at 12.6 µM] (inactive)
same,activation,[13],3.18% [at 15.8 µM] (inactive)
same,activation,[17],1.47% [at 19 µM] (inactive)
same,"activity change, negative = inhibition",[14],0.639% [at 18.9 µM] (inactive)
same,activation,[19],4.93% [at 19 µM] (inactive)
same,activation,[15],11.1% [at 19 µM] (inactive)
same,"activity change, negative = inhibition",[16],-3.28% [at 18.9 µM] (inactive)
COc1ccccc1OCCNCC(O)COc1cccc2[nH]c3ccccc3c12 (centres undefined),Potency,[1],inactive
same,Potency,[2],inactive
same,Potency,[3],inactive
same,Potency,[4],inactive
same,Potency,[5],inactive
same,Potency,[6],inactive
same,Potency,[7],inactive
same,Potency,[8],inactive
same,Potency,[9],inactive
same,Potency,[14],inactive
CCOc1nc2cccc(C(=O)OC(C)OC(=O)OC3CCCCC3)c2n1Cc1ccc(-c2ccccc2-c2nn[nH]n2)cc1 (centres undefined),Potency,[20],48.5 µM (active)
same,Potency,[3],inactive
same,Potency,[4],inactive
same,Potency,[5],inactive
same,Potency,[6],12.9 µM (active)
same,Potency,[8],14.5 µM (active)
same,Potency,[10],inactive
same,Potency,[12],inactive
same,Potency,[13],inactive
same,Potency,[18],inactive
same,Potency,[19],inactive
same,Potency,[15],inactive
same,Potency,[16],inactive
